Compound activity as filed in PubChem.
Compounds with a hit are over-represented: about 10% of the library has one in this group of screens.
GLS inhibitor: blocks human kidney-isoform glutaminase activity; hit rate 0.21% among 410,000; GLS enzymatic activity, qHTS titration; Potency, µM (series often up to 45.5 µM), for inactives: at the top dose activity change, negative = inhibition, actives largely listed as inhibitors; O94925; note: % is set by controls: 0 for no effect and ±100 for the full control effect
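Enzyme dispensed in phosphate buffer (45 mM, pH 8.2, 0.02% Tween-20), compounds pinned in, then 1 mM L-glutamine solution and the glutamate oxidase–HRP–Amplex Red mix added; fluorescence read immediately and again after 30 min at room temperature.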
HP1b chromo inh: inhibitors of HP1-beta chromodomain binding to methylated histone tails. AID 540317. AlphaScreen HP1-beta / biotin-H3K9me3 peptide binding. hit rate 0.56% among 390,000. Potency, µM (doses to about 114 µM), for the others: at the top dose activity change, negative = inhibition, actives largely listed as inhibitors. P83916; note: nearly all actives have a fitted effect of over 70% in size
Target sequence (P83916 whole entry, looked up): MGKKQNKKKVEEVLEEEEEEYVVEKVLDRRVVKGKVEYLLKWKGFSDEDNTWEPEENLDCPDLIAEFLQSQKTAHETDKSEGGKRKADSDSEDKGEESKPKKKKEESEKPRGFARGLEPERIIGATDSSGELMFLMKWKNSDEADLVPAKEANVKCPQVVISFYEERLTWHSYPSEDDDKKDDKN
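Compound inhibition of the preformed complex between 50 nM HP1-beta and 50 nM biotinylated H3K9me3 peptide was read by AlphaScreen. Buffer was PBS pH 7.4 with 0.01% Tween-20. Incubations ran 30 min at room temperature, with 10 ug/mL donor/acceptor beads.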
G9a block: inhibitors of human histone lysine methyltransferase G9a; hit rate 8.8% among 350,000; Potency, µM (titrated, usually from 102 µM), for inactives: at the highest dose activity, negative = inhibition, actives largely listed as inhibitors; G9a H3K9 monomethylation, AlphaScreen, 2 h; Q96KQ7; note: % is set by controls: 0 for no effect and ±100 for the full control effect; nearly all actives have a fitted effect of over 75% in size
Target sequence (Q96KQ7 913-1193 limits assumed): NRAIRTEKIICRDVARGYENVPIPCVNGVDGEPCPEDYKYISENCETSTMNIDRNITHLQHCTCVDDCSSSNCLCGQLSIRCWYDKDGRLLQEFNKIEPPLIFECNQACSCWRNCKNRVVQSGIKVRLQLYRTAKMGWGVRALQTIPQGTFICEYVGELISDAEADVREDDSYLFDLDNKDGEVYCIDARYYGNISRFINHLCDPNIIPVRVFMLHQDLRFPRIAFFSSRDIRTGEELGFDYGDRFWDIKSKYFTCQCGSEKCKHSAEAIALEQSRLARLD
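Using a bead-based AlphaScreen, monomethylated H3K9 product from 2 h room-temperature reactions (G9a 20 nM, peptide 500 nM, SAM 20 uM) was detected with 0.5 ug/mL rabbit anti-H3K9me1 antibody.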
JMJD2A Tudor inh: inhibitors of human JMJD2A Tudor domain. hit rate 4.4% among 390,000. Potency, µM (series often up to 114 µM), inactives show at the highest dose activity change, negative = inhibition, actives largely listed as inhibitors. AlphaScreen JMJD2A-Tudor / H3K4me3 peptide binding; note: % is set by controls: 0 for no effect and ±100 for the full control effect; nearly all actives have a fitted effect of over 50% in size
BAZ2B block: BAZ2B (human) inhibition; Potency, µM (titrated, usually from 114 µM), inactives show at the top dose activity change, negative = inhibition, hits mostly inhibitors; AID 504333; AlphaScreen BAZ2B-H3K14Ac peptide displacement; hit rate 4.4% among 360,000; Q9UIF8; note: % is set by controls: 0 for no effect and ±100 for the full control effect; nearly all actives have a fitted effect of over 60% in size
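BAZ2B 50 nM plus b-H3(5-23)K14Ac 50 nM, PBS pH 7.4/0.01% Tween-20, 30 min RT; compound added (max 110 uM), 30 min RT; streptavidin donor/Ni-chelate acceptor beads 10 ug/mL final, 20 min dark; AlphaScreen read.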
An asterisk follows results filed as active; ? = inconclusive; nt = not tested or not shown; ! = not confirmed by another sample; [ ] = remark or other dose. Calls come from the whole dose curve; as a rule, active = well fitted curve in the direction sought with a large enough effect; inconclusive = small, poorly fitted or top-dose-only effect, or another doubt; inactive = no such curve, though single readings can be large; an effect the other way counts as inactive or inconclusive. Potency is the fitted concentration of half-maximal effect.

SMILES | GLS inhibitor | HP1b chromo inh | G9a block | JMJD2A Tudor inh | BAZ2B block
O=C(COC(=O)/C=C/c1cccc(Cl)c1)Nc1ccc2[nH]c(=O)[nH]c2c1 | 19% | 36% | 32µM* | -10% | -5%
O=C(NCc1ccccc1Cl)c1ccc[nH]1 | 9% | 30% | -4% | 0%[57.1 µM] | -22%
OC1=C(O)c2nc3cc(F)ccc3nc21 | 29% | 17% | 40µM* | -12% | -12%
COc1cccc(NC(=O)CSc2nc(O)c(C)c(=O)n2-c2ccc(C)cc2)c1 | 4% | 0% | -3% | 79µM* | -20%
Cc1ccc(OCC(=O)Nc2ccc(N3CCCC3)cc2)cc1C | -7% | ? | 11µM* | 32µM* | 28µM*
Cc1ccc(N=C2S/C(=C\c3cn(CC(=O)O)c4ccccc34)C(=O)N2C)cc1 | 4% | -9% | 79µM* | -24% | ?
Cc1cccc(C)c1NC(=O)Cn1nc(C)c2sc3ccccc3c2c1=O | -1% | 19% | -48%[59 µM] | -35% | ?
CCC1(c2ccccc2)NC(=O)N(CC(=O)Nc2ccc(Cl)c(S(=O)(=O)N3CCCCC3)c2)C1=O (configuration not stated) | -3% | -2% | -4%[12.7 µM] | -26% | -6%
Brc1ccc(N/N=C(/N=Nc2nn[nH]n2)c2ccccc2)cc1 | 19% | 13µM* | 11µM* | 13µM* | 11µM*
Cc1cc(C)cc(NC(=O)N2CCC(CN3CCc4ccccc4C3)CC2)c1 | 2% | 27% | -7%[59 µM] | -8% | -4%
CC(CC(=O)Nc1nnc(CC(C)(C)C)s1)c1ccccc1 (configuration not stated) | 5% | -7% | 40µM* | -12% | 5%
CCC(C)(C)n1nnnc1C(c1ccccn1)N1CCN(c2cccc(OC)c2)CC1 (configuration not stated) | -11% | 17% | 20µM* | -33% | -4%
COc1cc(OC)c(OC)cc1CNCc1ccc2c(c1)OCO2 | -12% | 8% | 45µM* | 50µM* | -29%
O=C(Nc1nc(-c2ccc(Cl)cc2)cs1)c1cccnc1 | -6% | ? | 40µM* | -22%[11.4 µM] | -8%
COc1ccc(CNC(=O)Nc2nc(C(N)c3ccccc3)cs2)cc1 (configuration not stated) | 0% | nt | nt | nt | nt
COc1cccc(C(C)(O)c2nc(-c3cnn(C)c3)cs2)c1 (configuration not stated) | 4% | nt | nt | nt | nt
O=C(NC1C(=O)NNC1c1ccccc1)c1ccccc1 (configuration not stated) | 2% | 39% | -13%[59 µM] | -9% | 2%
O=c1c(C(c2ccc(Br)cc2)c2c(O)nc3n(c2=O)CCS3)c(O)nc2n1CCS2 | 14% | 39% | ? | -16% | -16%
C[C@H](CO)N1C[C@H](C)[C@@H](CN(C)Cc2ccccc2)Oc2c(NS(=O)(=O)c3cn(C)cn3)cccc2C1=O | 9% | 34% | nt | -26% | nt
Cc1ccc(C)n1Cc1ccc(C(=O)O)cc1 | 7.1µM* | ? | 8.9µM* | 0.79µM* | 16µM*
COc1ccc(N=C2S/C(=C\c3ccc(OC(C)C(=O)O)c(OC)c3)C(=O)N2CCc2c[nH]c3ccccc23)cc1 (configuration not stated) | 2% | ? | 35µM* | 40µM* | 22µM*
CC[C@H](C)C(=O)O[C@H]1C[C@@H](C)C=C2C=C[C@H](C)[C@H](CC[C@@H]3C[C@@H](O)CC(=O)O3)[C@H]21 | 3% | 11% | 16µM*! | -16% | -22%
N=C1/C(=C\c2ccc(SCc3ccccc3)o2)C(=O)N=C2SC=NN12 | 3% | 24% | 50µM* | -31% | -20%
O=C(OCC#CCSc1nnc(-c2cccc3ccccc23)o1)c1ccco1 | -6% | 54% | 21%[0.501 µM] | 7% | 79µM*!
CC(=O)c1ccc(NC(=O)CC23CC4CC(C2)CC(n2nnc(C)n2)(C4)C3)cc1 | -3% | 22% | ? | -20% | -36%
SMILES | GLS inhibitor | HP1b chromo inh | G9a block | JMJD2A Tudor inh | BAZ2B block
COc1cc(-c2noc(-c3ccc(N(C)C)c([N+](=O)[O-])c3)n2)cc(OC)c1OC | -4% | 24% | -30%[59 µM] | -16% | -1%
CCOC(=O)C1=NNC(C(=O)c2ccc(C)cc2)C1c1ccc(OC)cc1 (configuration not stated) | -2% | 20% | 50µM* | -12% | -33%
O=C1CCCN2N=C(SCC(=O)Nc3ccc([N+](=O)[O-])cc3)SC2=N1 | -9% | 1% | 12% | 56µM* | -6%
NC(=S)NN=Cc1nccc2c(N)cccc12 | 27% | nt | nt | nt | nt
O=[N+]([O-])c1ccc(Nc2nc(N3CCOCC3)nc(N3CCOCC3)n2)cc1 | -11% | 8% | nt | -12% | nt
CC(=O)OC1C2CCC1C([N+]1(C)CCCCC1)CC2 (configuration not stated) | 2% | 71µM* | 32µM* | 25µM* | -26%
O=C(Cc1c[nH]c2ccccc12)N1CCN(S(=O)(=O)c2ccc(Cl)cc2)CC1 | 0% | -5% | 14µM* | -27% | -8%
O=C(COc1ccccc1)NCc1ccco1 | -3% | -6% | nt | -13% | nt
C#CCOCCOCCOCCNc1nc(N2CCN(C(=O)[C@H](CC(N)=O)n3cc(C(N)[C@@H](C)CC)nn3)CC2)nc(N2CCN(C(=O)[C@H](CCCCN)n3cc([C@@H](N)CC(N)=O)nn3)CC2)n1 (some centres not stated) | 1% | 23% | nt | 79µM* | nt
C[C@H](CO)N1C[C@H](C)[C@@H](CN(C)S(=O)(=O)c2ccc(Oc3ccccc3)nc2)OCc2cn(nn2)CCCC1=O | -2% | nt | nt | nt | nt
O=C(O)c1ccc(C=C(c2nc3ccccc3s2)c2nc3ccccc3s2)cc1 | -27% | -14% | ? | ? | ?
Cc1ccc(S(=O)(=O)N(C)CCN(C)c2nc(-c3cccs3)nc3ccccc23)cc1 | nt | 21% | nt | -7% | nt
Cc1nnc(NC(=O)CSc2nc(N)c(NC(=O)c3cccs3)c(=O)[nH]2)s1 | 6% | 27% | ? | -1% | -23%
Cc1c(Cc2ccc3c(c2)OCO3)sc(NC(=O)C2CC2)c1C(N)=O | 5% | -23% | 3.5µM* | ? | -33%
CCN(Cc1ccccc1)S(=O)(=O)c1ccc(C(=O)N(CCCN(C)C)c2nc3cc4c(cc3s2)OCO4)cc1 | 7% | -12% | nt | 56µM* | 25µM*
Cc1nc2cnc(N(C)C)nc2n(C)c1=O | nt | nt | 3%[12.7 µM] | nt | nt
CC(C)(Cc1cccc(CC(C)(C)C(=O)O)c1)C(=O)O | -4% | 62% | 14% | -12% | 3%
Clc1nc(Cl)nc(-c2cn(-c3ccccc3)c3ccccc23)n1 | 0% | 18% | 13µM* | 79µM* | ?
O=c1c(-c2cc(F)cc(F)c2)nc2cnc(N3CCNCC3)nc2n1CCc1ccccc1 | nt | nt | -1%[12.7 µM] | nt | nt
CCc1nc2c(OCCOc3ccc(F)cc3)cccn2c1N(C)C(=O)CC(C)C | 3% | nt | nt | nt | nt
COc1cccc(/C=N/NC(=O)c2cc3cc([N+](=O)[O-])ccc3s2)c1O | -7% | ? | ? | 63µM* | 22µM*
O=C(CCN1CCN(c2ccc([N+](=O)[O-])cc2)CC1)c1ccc(Cl)cc1 | -10% | 3% | 14µM* | ? | ?
COc1ccc2[nH]cc(CCNC(=S)NCCc3ccccc3)c2c1 | 26% | -2% | 45µM* | ? | 28µM*
COc1ccc(C(=O)NCC(c2ccc3c(c2)OCO3)N2CCOCC2)cc1OC (configuration not stated) | -1% | 32%[57 µM] | 10%[59 µM] | 0% | 0%
O=C(CC(c1ccc(F)cc1)c1ccco1)Nc1nccs1 (configuration not stated) | 0% | -18% | 28µM* | -34% | ?
